In all, about 33,000 sequences were measured (“normalized occupancy”: median about 0.075, highest 2% from about 0.095 on). The list comes from a sample in which the highest values are over-represented; it also holds similar and randomly drawn sequences.

Chain of MaxL homodimer (P61244 whole entry): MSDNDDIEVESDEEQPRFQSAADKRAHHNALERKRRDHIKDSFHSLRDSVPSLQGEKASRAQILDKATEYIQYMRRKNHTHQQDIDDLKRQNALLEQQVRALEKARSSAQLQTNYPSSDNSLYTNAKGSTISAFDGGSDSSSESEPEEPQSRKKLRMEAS

The target of the experiment is MaxL homodimer (Homo sapiens, UniProt P61244 1-160). The experiment is described as follows: universal protein-binding microarray (PBM); PBS-based mixture, 10 nM His-tagged protein dimer, 2% milk, 200 ng/uL BSA, 50 ng/uL salmon testes DNA, 0.02% TX-100; detection with Alexa 488 anti-His antibody;; high values mean tight binding. The note with it: protein: recombinant; tags: C-terminal His-tag (pET21a); chain copies: 2; dsDNA, one strand shown. An outline of the steps:
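A His-tagged protein dimer at 10 nM was incubated on Agilent 4 x 44 K arrays of the 'all 10-mer' universal design, then labelled with 10 ng/μL fluorophore-conjugated anti-His antibody and scanned on a GenePix 4400A. A fluorescence intensity was assigned to each 8-mer. Binding occupancy is each such intensity normalised to that of the highest-ranked one.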
Turning to CACACGTG, the binding signal is 0.553 normalized occupancy.

On to ATGAAGGG, for which the binding signal was determined as 0.0755 normalized occupancy.

Consider CACGCTTA, for which the binding signal was 0.103 normalized occupancy.

For the sequence AACGCATT, the binding signal is 0.0767 normalized occupancy.

Turning to ACGTGGAC, the binding signal was 0.106 normalized occupancy.

For GCATATGC, the binding signal is 0.0998 normalized occupancy.

Take ACGTGGCT: the binding signal was determined as 0.101 normalized occupancy.

AGCGCCTA: the binding signal was found to be 0.0724 normalized occupancy.

GCTATACA: the binding signal came to 0.0815 normalized occupancy.

On to CCTGCATC, for which the binding signal is 0.0807 normalized occupancy.

GTGGAATA: the binding signal was determined as 0.0822 normalized occupancy.

TACATGCA: the binding signal was 0.0895 normalized occupancy.

For GCATTCTA, the binding signal turned out to be 0.0844 normalized occupancy.

Take CTAATGTC: the binding signal was 0.0828 normalized occupancy.

In the case of GACGTGGA, the binding signal came out at 0.087 normalized occupancy.

As for GATGCTTA, the binding signal came out at 0.0759 normalized occupancy.

With GACAGAGA, the binding signal was determined as 0.0724 normalized occupancy.

Turning to AAACGCGT, the binding signal came out at 0.08 normalized occupancy.

Take ACACATCA: the binding signal was 0.0839 normalized occupancy.

For the sequence CACTTCGG, the binding signal is 0.0755 normalized occupancy.

For AAAGGTGT, the binding signal came out at 0.0816 normalized occupancy.

As to TAAAGGAA, the binding signal was 0.0741 normalized occupancy.

ACACGCGG: the binding signal was found to be 0.143 normalized occupancy.

Take CGACGTGC: the binding signal is 0.083 normalized occupancy.

As to ATAATGAC, the binding signal was 0.0804 normalized occupancy.

As to CATCACGA, the binding signal came out at 0.0811 normalized occupancy.

For CACGCGAA, the binding signal turned out to be 0.105 normalized occupancy.

As to ACACCTGA, the binding signal came to 0.0871 normalized occupancy.

On to ATGTGGAC, for which the binding signal is 0.0955 normalized occupancy.

Take AACAATGC: the binding signal was determined as 0.0816 normalized occupancy.

With ATATGGGA, the binding signal stood at 0.0957 normalized occupancy.

In the case of CCTCATGA, the binding signal is 0.0951 normalized occupancy.

With GAGCATCA, the binding signal was found to be 0.0734 normalized occupancy.

Take CACGAGGA: the binding signal worked out at 0.137 normalized occupancy.

On to ACGTGAGT, for which the binding signal is 0.0893 normalized occupancy.

As for CAACATCG, the binding signal came out at 0.0784 normalized occupancy.

Turning to TAATGCTA, the binding signal was determined as 0.0758 normalized occupancy.

Consider AATTGCCA, for which the binding signal is 0.0744 normalized occupancy.

In the case of GTGTGAGA, the binding signal turned out to be 0.0806 normalized occupancy.

As for ACACCTGT, the binding signal came to 0.0912 normalized occupancy.

As for ATGCATGC, the binding signal stood at 0.126 normalized occupancy.

As for ATGGTAGG, the binding signal was found to be 0.0818 normalized occupancy.

Take AACGTTGC: the binding signal stood at 0.0766 normalized occupancy.

With AACTCTAC, the binding signal was determined as 0.0729 normalized occupancy.

On to AGCCATGC, for which the binding signal was found to be 0.0996 normalized occupancy.

With ACAGGTGC, the binding signal worked out at 0.0832 normalized occupancy.

Consider GAGCACAC, for which the binding signal is 0.0956 normalized occupancy.

For GGCATTTA, the binding signal is 0.0801 normalized occupancy.

With ATCATGTC, the binding signal was 0.0895 normalized occupancy.

In the case of ATAGATGC, the binding signal worked out at 0.075 normalized occupancy.

For the sequence GCACGAGC, the binding signal was determined as 0.085 normalized occupancy.

Turning to CACCATGC, the binding signal was determined as 0.108 normalized occupancy.

In the case of CGTGGTCA, the binding signal turned out to be 0.102 normalized occupancy.

Take ATCGCATG: the binding signal worked out at 0.108 normalized occupancy.

On to CGTTGAGC, for which the binding signal was determined as 0.0723 normalized occupancy.

For the sequence CATGGAGG, the binding signal came to 0.0891 normalized occupancy.

In the case of CATGTTTA, the binding signal stood at 0.0975 normalized occupancy.

Take ACTCATGA: the binding signal turned out to be 0.0903 normalized occupancy.

CCTGCACG: the binding signal was 0.0845 normalized occupancy.

As for AGTAGTAA, the binding signal is 0.0731 normalized occupancy.

For the sequence ATCGTTCG, the binding signal turned out to be 0.0755 normalized occupancy.

For the sequence ACATGATC, the binding signal is 0.101 normalized occupancy.

Turning to AAACAAAG, the binding signal worked out at 0.0763 normalized occupancy.

With CATCCCCG, the binding signal stood at 0.0773 normalized occupancy.

On to CTCATGGA, for which the binding signal was 0.0927 normalized occupancy.

For the sequence GCTACGAC, the binding signal worked out at 0.078 normalized occupancy.

AAGCACGA: the binding signal worked out at 0.0867 normalized occupancy.

Turning to TACATGAA, the binding signal was 0.0793 normalized occupancy.

On to GACATTAC, for which the binding signal came to 0.0843 normalized occupancy.

Regarding ATGTGGGG, the binding signal was 0.0878 normalized occupancy.

On to GGTCGGAC, for which the binding signal amounted to 0.0772 normalized occupancy.

As to ACCGGTAG, the binding signal is 0.0719 normalized occupancy.

Turning to CATGCAGC, the binding signal came to 0.0946 normalized occupancy.

Take CCGTGGAC: the binding signal is 0.0739 normalized occupancy.

For GGACCCCA, the binding signal turned out to be 0.0794 normalized occupancy.

For GATGCCCA, the binding signal came to 0.0798 normalized occupancy.

In the case of AGATGTAC, the binding signal was found to be 0.0766 normalized occupancy.

Take CAAGTGGC: the binding signal worked out at 0.0744 normalized occupancy.

Consider ATACCACA, for which the binding signal came out at 0.089 normalized occupancy.

Take CATCACGC: the binding signal is 0.0961 normalized occupancy.

Consider CACACGCG, for which the binding signal came out at 0.124 normalized occupancy.

As for ACCATGAG, the binding signal came out at 0.0976 normalized occupancy.

Consider CGCGTGTC, for which the binding signal was found to be 0.115 normalized occupancy.

ACGTGTAC: the binding signal was 0.0984 normalized occupancy.

Take GGTGCGGA: the binding signal is 0.0762 normalized occupancy.

For the sequence CTTCTATC, the binding signal stood at 0.0768 normalized occupancy.

With ACGAAAAG, the binding signal came to 0.0718 normalized occupancy.

With ACTCGACT, the binding signal worked out at 0.0722 normalized occupancy.

As to CCCACAAA, the binding signal was determined as 0.075 normalized occupancy.

Consider ATTCCACG, for which the binding signal is 0.0964 normalized occupancy.

Turning to ACGTTGAA, the binding signal is 0.083 normalized occupancy.

For the sequence AACGAGGG, the binding signal worked out at 0.0775 normalized occupancy.

As to ACCCCCCC, the binding signal stood at 0.0963 normalized occupancy.

As to AACATATA, the binding signal was 0.0841 normalized occupancy.

On to GTGCACTA, for which the binding signal came out at 0.0769 normalized occupancy.

As to CTCAAATA, the binding signal was 0.0761 normalized occupancy.

For CGGCATAC, the binding signal turned out to be 0.0757 normalized occupancy.

As for CATACATA, the binding signal turned out to be 0.0846 normalized occupancy.

Consider CATAAATC, for which the binding signal worked out at 0.0857 normalized occupancy.

For the sequence ACATTTGA, the binding signal is 0.0788 normalized occupancy.

As for TCATGCGA, the binding signal worked out at 0.0877 normalized occupancy.

For the sequence CCGTGCTA, the binding signal was 0.0812 normalized occupancy.

Regarding AATGCGCC, the binding signal was found to be 0.0731 normalized occupancy.

Turning to AGACGTTC, the binding signal amounted to 0.0744 normalized occupancy.

On to ATGTGCAA, for which the binding signal was found to be 0.0875 normalized occupancy.

For ACCATATA, the binding signal came out at 0.0814 normalized occupancy.

Take ACTTGTGC: the binding signal was 0.0751 normalized occupancy.

For TATGCTCA, the binding signal was determined as 0.0848 normalized occupancy.

Take ACGTGGTA: the binding signal was 0.115 normalized occupancy.

In the case of ACAACACA, the binding signal is 0.0849 normalized occupancy.

Regarding GCCCACCC, the binding signal was 0.087 normalized occupancy.

For the sequence ATGGAGAA, the binding signal is 0.0775 normalized occupancy.

With CATCCCTC, the binding signal was found to be 0.0774 normalized occupancy.

CCTAGATA: the binding signal turned out to be 0.0756 normalized occupancy.

In the case of AAATGGGT, the binding signal came to 0.0763 normalized occupancy.

As to CCGTCTAA, the binding signal was found to be 0.0757 normalized occupancy.

As to AGCTCCAA, the binding signal came to 0.0722 normalized occupancy.

Take AATATGGC: the binding signal turned out to be 0.0866 normalized occupancy.

Consider CAATGAGC, for which the binding signal is 0.074 normalized occupancy.

For the sequence AGATGCGG, the binding signal was 0.0753 normalized occupancy.

In the case of AACGTTGT, the binding signal turned out to be 0.0817 normalized occupancy.

For the sequence ACGTGAAG, the binding signal amounted to 0.1 normalized occupancy.

AGAACGTA: the binding signal was determined as 0.0742 normalized occupancy.

GGCATCAC: the binding signal came to 0.0813 normalized occupancy.

On to ACGCCATC, for which the binding signal is 0.0794 normalized occupancy.

For GTAAATCA, the binding signal is 0.0784 normalized occupancy.

Consider CTCAATCA, for which the binding signal amounted to 0.0801 normalized occupancy.

For the sequence CTTTTCGA, the binding signal came to 0.0725 normalized occupancy.

Consider TAAGGACA, for which the binding signal came to 0.075 normalized occupancy.

On to GTGTGTCA, for which the binding signal is 0.0887 normalized occupancy.

Consider GAGTTGCC, for which the binding signal turned out to be 0.0729 normalized occupancy.

Consider AGAACGCG, for which the binding signal was 0.0788 normalized occupancy.

As for ACGCGCCT, the binding signal is 0.0828 normalized occupancy.

Take AACGCTGA: the binding signal was 0.0816 normalized occupancy.

With CGCGGGAC, the binding signal was 0.0733 normalized occupancy.

With ATGGCAGG, the binding signal came to 0.0815 normalized occupancy.

AACGCAAG: the binding signal stood at 0.073 normalized occupancy.

With AGGTGGAT, the binding signal is 0.08 normalized occupancy.

As to CACGAGAA, the binding signal was 0.0893 normalized occupancy.

On to AATTACGA, for which the binding signal came to 0.0775 normalized occupancy.

Take CCGCGTGC: the binding signal was determined as 0.145 normalized occupancy.

CGGCATCA: the binding signal was found to be 0.0791 normalized occupancy.

Regarding AGTGCCTC, the binding signal came out at 0.0729 normalized occupancy.

As to CCATTCAA, the binding signal was 0.0785 normalized occupancy.

Consider ATGTGTGG, for which the binding signal came to 0.0891 normalized occupancy.

ATCTCGTG: the binding signal was 0.0991 normalized occupancy.

With GGGTGCAA, the binding signal is 0.0755 normalized occupancy.

Turning to CATGCATC, the binding signal amounted to 0.0997 normalized occupancy.

With AATGTGGG, the binding signal was 0.0907 normalized occupancy.

AACGAGGC: the binding signal was found to be 0.0809 normalized occupancy.

As to CCAATCTA, the binding signal is 0.073 normalized occupancy.

Turning to ATATGTTC, the binding signal was found to be 0.0831 normalized occupancy.

Regarding CGTGCTCC, the binding signal was determined as 0.085 normalized occupancy.

As to ACGCGTGG, the binding signal turned out to be 0.139 normalized occupancy.

On to ACCCACCG, for which the binding signal was determined as 0.0804 normalized occupancy.

For the sequence ACATCAGT, the binding signal was 0.0736 normalized occupancy.

Turning to TGACTCAA, the binding signal came out at 0.0763 normalized occupancy.

As to CAGGTGCC, the binding signal came out at 0.0785 normalized occupancy.

Turning to ACGCCACA, the binding signal amounted to 0.0778 normalized occupancy.

For CCACACCA, the binding signal is 0.0899 normalized occupancy.

Consider ATGCATAG, for which the binding signal is 0.0814 normalized occupancy.

On to GGGGGCAC, for which the binding signal amounted to 0.0775 normalized occupancy.

In the case of ACGTCTAA, the binding signal was determined as 0.0724 normalized occupancy.

Regarding AGGTGTTA, the binding signal worked out at 0.0801 normalized occupancy.

Turning to ATCATGAC, the binding signal was found to be 0.0868 normalized occupancy.

Consider ATCACGCG, for which the binding signal came to 0.132 normalized occupancy.

Consider CACCCACG, for which the binding signal turned out to be 0.0964 normalized occupancy.

Regarding AGTAACTC, the binding signal came out at 0.0742 normalized occupancy.

For the sequence AAATGGTA, the binding signal was 0.0806 normalized occupancy.

For the sequence CTACGTGC, the binding signal was determined as 0.0865 normalized occupancy.

Take ATGTCACG: the binding signal was found to be 0.101 normalized occupancy.

In the case of AGGCGAGG, the binding signal came to 0.0752 normalized occupancy.

In the case of AAGAGCAG, the binding signal came out at 0.0746 normalized occupancy.

Turning to TATGCGGA, the binding signal amounted to 0.0786 normalized occupancy.

Regarding CCATGAGA, the binding signal was determined as 0.0896 normalized occupancy.

The values are drawn from article PMC4242493, “Sequence specificity incompletely defines the genome-wide occupancy of Myc”.
